Among all 87,000 compounds or so, about 540 (0.62%) were called active. No rule for the calls is given here. The list comes from a sample in which actives are over-represented; it also holds similar structures and randomly drawn compounds. A call without a number means that no potency is given here. Potency and affinity values are given separately.

A short description of the experiment: inhibitors of MT1-MMP promoter transcription, cell-based, luciferase reporter, luminescence (AID 618).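 Also: actives suppress MT1-MMP promoter-driven transcription so potencies describe inhibitors.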 To be noted: MT1-MMP promoter luciferase reporter cells. On the technique in general: A reporter such as luciferase makes a cellular process visible.
For the compound `CC(=O)CSc1nnc(-c2ccc3c(c2)OCO3)o1`, the compound was classed as inactive.
Next, `O=C(c1cccs1)N1CCN(S(=O)(=O)N2CCCCC2)CC1`: “inactive”.
The entry for `CCOC(=O)c1sc2nc(-c3ccco3)c3c(c2c1N)CC(C)(C)OC3` is “inactive”.
The entry for `O=C(Nc1cnccn1)c1cccc(C(F)(F)F)c1` is “inactive”; for `CN=c1scc(C)n1/N=C/c1ccc2c(c1)OCO2` it is “active”; for `CCc1ccc(OCc2nc(-c3ccccn3)no2)c(Br)c1` it is “active”.
Take `Cc1ccc(-c2ccccc2NC(=O)CCl)o1`: the result was inactive.
For the compound `CC(=NCCCn1ccnc1)C1=C(O)c2ccccc2C1=O`, the compound was classed as inactive.
For `CC1CCN(S(=O)(=O)c2ccc3c(c2)C(=NO)c2cc(S(=O)(=O)N4CCC(C)CC4)ccc2-3)CC1`, the outcome was inactive.
The entry for `COc1cccc(C(=O)Nc2ccc(NC(=O)C(C)(C)C)cn2)c1` is “active”; for `CSc1nnc(-c2ccc(S(=O)(=O)N3CCOCC3)cc2)n1CC1CCCO1` (stereo not drawn) it is “inactive”.
The entry for `CCC(C)NC(=O)c1cc2cc3ccc(OC)cc3nc2s1` (stereo not drawn) is “inactive”.
The entry for `Cc1nnc(NC(=O)C2COc3ccccc3O2)s1` (stereo not drawn) is “inactive”; for `Cc1ccc2ccccc2c1COC(=O)c1nonc1N` it is “inactive”; for `Clc1c(CSc2nc3ccccc3o2)nc2sccn12` it is “inactive”.
For the compound `CC1CCc2nc(NC(=O)C3CC3)sc2C1` (stereo not drawn), the outcome was inactive.
Next, `CCOC(=O)C1CCCn2c1nc1sc3c(c1c2=O)CCCC3` (stereo not drawn): “inactive”.
The entry for `CCOc1cc(/C=N/N=C(/N)c2nonc2N)cc(Br)c1OCc1ccc(Cl)cc1` is “inactive”; for `O=C(CSc1nc2ccccc2c(=O)n1NC(=O)Cc1ccccc1)NCc1ccco1` it is “inactive”; for `CCC/C(O)=C1\C(=O)CC(C)(C)CC1=Nc1ccccc1OC` it is “inactive”.
Next, `COc1ccc2c(c1)Sc1ccccc1N2CCN(C)C`: “active”.
Take `COc1ccc(NC(=O)c2nc3nccc(C)n3n2)cn1`: the compound was classed as inactive.
Take `Cc1cccc(-n2nnnc2SC(C)C(=O)NCCC2=CCCCC2)c1` (stereo not drawn): the result was inactive.
Next, `CCCc1nc(SCc2ccccn2)c2c(=O)n(C)c(=O)n(C)c2n1`: “inactive”.
Next, `CCC(CO)Nc1ncnc2c1cnn2-c1ccc(OC)cc1` (stereo not drawn): “inactive”; `O=C1CS/C(=C/C(=O)c2ccccc2)N1`: “inactive”.
The entry for `O=C(Nc1ccc2c(c1)OCO2)c1cncc(Br)c1` is “inactive”.
As to `CC(C)NC(=O)c1ccccc1NC(=O)c1ccccc1N(C)S(C)(=O)=O`, the compound was classed as inactive.
Next, `CC(C)CCOC(=O)C1C(c2ccccc2)C(C(=O)O)C1c1ccccc1` (stereo not drawn): “inactive”.
Next, `CCOc1ccccc1NC(=O)CN(c1ccc(C)cc1)S(=O)(=O)c1c(C)noc1C`: “inactive”; `COCCn1c(C)cc(C(=O)CSc2nncn2-c2ccccc2)c1C`: “inactive”; `Nc1nc(-c2cccc(Br)c2)cs1`: “inactive”.
Next, `CCc1ccc(-c2ccc(C(=O)O)cc2)nc1`: “inactive”; `O=C(Nc1ccc(-c2nc3ccccc3[nH]2)cc1)C1CCCO1` (stereo not drawn): “active”.
Consider `O=C(c1cccs1)c1no[n+]([O-])c1C(=O)c1cccs1`, for which the outcome was active.
The entry for `COc1ccc(N(C)S(=O)(=O)c2ccc3c(c2)oc(=O)n3C)cc1` is “inactive”; for `COc1ccc(OCc2ccc(C(=O)O)cc2)cc1` it is “inactive”.
The entry for `COc1ccc(C2C(=O)N(C3CCCCC3)CC(=O)N2Cc2ccc3c(c2)OCO3)cc1` (stereo not drawn) is “inactive”.
Consider `COC(=O)c1sc(NC(=O)c2ccc(OC)cc2OC)nc1C`, for which the outcome was active.
The entry for `O=S(=O)(Nc1nnc(-c2ccccc2)s1)c1ccc(Cl)cc1` is “inactive”; for `COc1cc(OC)cc(-c2nc3cc(C)ccc3o2)c1` it is “inactive”; for `O=C(CN1CCN(c2ccccc2)CC1)Nc1c(C(=O)C2CC2)oc2ccccc12` it is “inactive”.
Next, `Cc1cc(C(=O)CSc2nnc(-c3ccccc3F)o2)c(C)n1Cc1cccs1`: “inactive”; `CCC1(N(C(C)=O)c2ccc(OC)cc2)C(=O)c2ccccc2C1=O`: “inactive”.
Next, `COc1ccccc1N1CCN(C(=O)CN(c2cc(C)cc(C)c2)S(C)(=O)=O)CC1`: “inactive”; `CCCC(=O)Nc1ccc(NC(=O)c2ccccn2)cn1`: “inactive”; `CCCCN(CCCNC(=O)C1CCN(S(=O)(=O)N2CCOCC2)CC1)Cc1ccccc1`: “inactive”.
`Clc1ccccc1CSc1nnc(Cn2cnc3ccccc32)n1-c1ccccc1`: the compound was classed as inactive.
Next, `COc1ccc(-c2nn(C)c3sc(C(=O)NCc4ccco4)cc23)cc1OC`: “inactive”; `O=C(Nc1cnc2ccccc2c1)c1ccncc1`: “inactive”.
For the compound `CCOc1cccc(CNn2cnnc2)c1OCc1ccccc1`, the compound was classed as inactive.
Next, `CC(C)CC(=O)Nc1ccc(-c2cn3ccsc3n2)cc1`: “inactive”.
The entry for `O=C(Nc1ccc(F)cc1)c1ccccc1` is “inactive”; for `Cc1ccc(NC(=O)c2ccccc2)cc1` it is “inactive”.
With `CC(C)OC(=O)CSc1nnc(-c2cccnc2)n1Cc1ccccc1`, the result was inactive.
The entry for `CCOC(=O)CSc1nnc(CNC(=O)c2ccc(OC)cc2OC)n1-c1ccc(OC)cc1` is “inactive”; for `Cc1nnc(Sc2nc(Sc3nnc(C)s3)nc(N3CCN(C)CC3)n2)s1` it is “active”.
Next, `O=C(CSC1=NCCS1)N1CCOCC1`: “inactive”.
As for `CC(=O)c1cccc(NC(=O)N2CCCC2C(=O)NCc2ccc(F)cc2)c1` (stereo not drawn), the outcome was inactive.
Next, `Cc1ccc(OCc2nc(-c3ccccn3)no2)cc1`: “inactive”; `CN(C)c1ccc(/C=N/n2ncc3ccccc32)cc1`: “active”.
As for `c1ccc(-n2nnnc2SCc2ccccn2)cc1`, the outcome was inactive.
Next, `O=c1c2ccccc2cnn1-c1ccc(Cl)cc1`: “inactive”; `O=C(O)C1C2C=CC(C2)C1C(=O)N1CCc2ccccc21` (stereo not drawn): “inactive”.
Next, `CCOc1ccc(N(CC(=O)NCC2CCCO2)S(=O)(=O)c2ccc(SC)cc2)cc1` (stereo not drawn): “inactive”.
As for `COc1ccc2c(CSc3nc4nc(C)cc(C)n4n3)cc(=O)oc2c1`, the call was inactive.
On to `Cn1c(-c2ccco2)nc2cc3ccccc3cc21`, for which the compound was classed as active.
The entry for `C=CCOC(=O)C1=C(C)NC(=O)NC1c1cn(-c2ccccc2)nc1-c1cccs1` (stereo not drawn) is “inactive”; for `COC(=O)/C=c1/sc2nc3ccccc3n2c1=O` it is “inactive”.
The entry for `CC(=O)N1CCc2[nH]c3ccccc3c2C1` is “inactive”; for `Cc1cc2nnc(SCC(=O)N3C(C)CCCC3C)n2c(N)n1` (stereo not drawn) it is “inactive”; for `CCc1nnc(NC(=O)c2c(OC)cccc2OC)s1` it is “inactive”.
Next, `CCc1cccc(CC)c1NC(=O)CN1CC(C)SC1=NC1CCCCC1` (stereo not drawn): “inactive”; `Nc1ccc2oc(-c3ccccc3Cl)nc2c1`: “active”; `N#CC1=C(N)Oc2c(ccc3cccnc23)C1c1cccnc1` (stereo not drawn): “inactive”.
In the case of `c1cc(-c2noc(-c3ccc4c(c3)OCO4)n2)ccn1`, the call was inactive.
The entry for `O=c1c2ccccc2ncn1Cc1nc2ccccc2s1` is “inactive”; for `CCOC(=O)c1[nH]c2ccc(F)cc2c1NC(=O)C1=COCCO1` it is “inactive”; for `CCn1c(-c2ccco2)nc2ccccc21` it is “inactive”.
Turning to `CCN1C(=O)/C(=C2\C=Cc3ccccc3N2CC)OC1=S`, the result was inactive.
Next, `CCOC(=O)c1c(C)c(C(=O)Nc2ccc3c(c2)OCO3)c(C)n1C`: “inactive”; `Cc1cc(OCC(=O)N2CCc3ccccc3C2)c2c(-c3ccccc3)cc(=O)oc2c1`: “inactive”; `Cc1cc(NC(=O)CCCC(=O)Nc2ccc(F)cc2)no1`: “inactive”.
Take `CCOC(=O)c1cnc(-c2cccc(OC)c2)[nH]c1=O`: the result was inactive.
Next, `Cc1ccc(C(C)C)c(OCCN)c1`: “inactive”; `O=C(Cc1n[nH]c(=O)c2ccccc12)OCC(=O)c1ccc2c(c1)OCCO2`: “active”; `CCC1=Nc2cc(C(=O)NCCCOC(C)C)ccc2Sc2ccccc21`: “inactive”.
The entry for `COc1ccc(-c2nc(-c3cccs3)c(-c3cccs3)[nH]2)cc1O` is “inactive”; for `c1ccc(-c2noc(-c3ccc4ccccc4c3)n2)nc1` it is “active”.
The entry for `O=c1c2ccccc2nc2n1CCCCC2` is “inactive”; for `CC1CCc2nc(NC(=O)CN3CCOCC3)sc2C1` (stereo not drawn) it is “inactive”.
Turning to `O=C(Cn1cc2c(n1)CCCCC2)NC1CCCCCC1`, the compound was classed as inactive.
Next, `Cc1cc(NC(=O)c2ccc(Cl)cc2)no1`: “inactive”; `CC(=O)N(/N=C1\Sc2ccccc2C1=O)c1cccc(C)c1`: “inactive”.
The entry for `Cc1cccc(NC(=O)CSCc2c(C)noc2C)c1C` is “inactive”.
Next, `CS(=O)(=O)c1nc(-c2ccccc2)cc(C(F)(F)F)n1`: “active”; `CC(C)N(CCCNC(=O)CC1Oc2ccccc2NC1=O)Cc1ccccc1` (stereo not drawn): “inactive”.
For the compound `CCN1CCN(C(=O)c2cc3cc4ccc(OC)cc4nc3s2)CC1`, the outcome was inactive.
Next, `CCOc1ccccc1C1CC(=O)NC2=C1C(=O)CCC2` (stereo not drawn): “inactive”; `O=C(NCCCn1ccnc1)c1noc2c1CCc1ccccc1-2`: “inactive”; `Nc1cccc(-c2nc3ccccc3[nH]2)c1`: “inactive”.
Next, `COc1ccc(-c2nsc3c(N4CCN(C(=O)c5ccco5)CC4)ncnc23)cc1`: “inactive”; `Cc1nc2ncnn2c(N2CCC(C(=O)NCC3CCCO3)CC2)c1Cc1ccccc1` (stereo not drawn): “inactive”.
The entry for `Cc1cnc(NC(=O)COc2cccc3c2OC(C)(C)C3)s1` is “inactive”; for `Cc1nn2cc(-c3ccc(Cl)cc3)nc2s1` it is “active”; for `Cc1ccc(-c2nc(=S)c3c(n2CC2CCCO2)CC(C)(C)OC3)cc1` (stereo not drawn) it is “inactive”.
In the case of `Cc1ccc(S(=O)(=O)Nc2ccnc3ccccc23)cc1`, the result was inactive.
The entry for `Fc1ccc(-c2nnc(NC3=NCCCCC3)o2)cc1` is “active”.
Turning to `CCCNc1ncnc2c1cnn2-c1ccc(OC)cc1`, the result was inactive.
Next, `O=C(CCl)Nc1cccc(-c2cnc3ccccc3n2)c1`: “active”; `Cc1nc2nc(-c3cccs3)cn2nc1C`: “inactive”; `COc1cccc(C(=O)Nc2ccc(C(=O)O)cc2)c1`: “inactive”.
The entry for `O=C(CSc1nnc(-c2ccc3c(c2)OCCO3)o1)N1CCCC1` is “inactive”; for `CN(C)S(=O)(=O)c1ccc(C(=O)OCC(=O)NC(=O)NCc2ccccc2)cc1` it is “inactive”; for `COc1cccc(NC(=O)C2C3C=CC4(O3)C2C(=O)N(C2CC2)C4C(=O)NC2CCCCC2C)c1` (stereo not drawn) it is “inactive”.
Next, `Cc1ccc(C)c(C(=O)CN2C(=O)c3ccccc3S2(=O)=O)c1`: “inactive”.
`COc1ccc(C)cc1NC(=O)c1ccc(N(C)S(C)(=O)=O)cc1`: the result was inactive.
On to `O=C(N1CCOCC1)N1CCN(c2ccccn2)CC1`, for which the outcome was inactive.
